4-MU autofl – compound fluoresces in the 4-MU spectral region; hit rate 11% among 59,000; max dye-equivalent concentration, M; compound autofluorescence, 340/450 nm, 4-MU equivalents; active compounds read high; in the data active = max dye-equivalent concentration above about 10 nM; inconclusive = mostly about 1.1 nM to 9.6 nM
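Compounds in 100 mM Tris, pH 8.0, sat 15 min at room temperature before fluorescence was read at 340 nm excitation/450 nm emission; a per-plate six-point 4-MU standard curve converted signals to dye-equivalent concentration at each compound concentration.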
HADH2 inh – blocks human hydroxyacyl-CoA dehydrogenase type II; AID 886; Q99714; hit rate 3.4% among 73,000; Potency, µM (series often up to 57.1 µM), hits mostly inhibitors; recombinant HADH2, NADH fluorescence, beta-hydroxybutyryl-CoA; also: nearly all actives have a fitted effect of over 60% in size
Target sequence (Q99714 whole entry, looked up, one chain of several): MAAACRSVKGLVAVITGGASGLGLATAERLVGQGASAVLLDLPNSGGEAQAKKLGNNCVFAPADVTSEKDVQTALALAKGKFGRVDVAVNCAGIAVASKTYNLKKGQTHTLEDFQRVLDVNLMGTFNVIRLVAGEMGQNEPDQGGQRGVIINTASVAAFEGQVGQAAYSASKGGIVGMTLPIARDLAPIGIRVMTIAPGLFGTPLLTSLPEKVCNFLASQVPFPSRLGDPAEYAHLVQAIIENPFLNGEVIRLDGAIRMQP
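Buffer 100 mM Tris-HCl pH 9.0/0.01% Tween-20; HADH2 20 nM; NAD+ 1 mM; beta-hydroxybutyryl-CoA 90 uM (all final). 15 min cpd preincubation, RT.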
AID923 – qHTS Assay for Allosteric/Competitive Inhibitors of Caspase-1: Spectroscopic Profiling in AFC Spectral Region. compound fluorescence, AFC spectral region (405/520 nm). Potency, µM (top dose mostly 57.5 µM), actives largely listed as activators. hit rate 1.1% among 75,000. AID 923, 2007
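Compound autofluorescence profiled at 405 nm ex/520 nm em during kinetic caspase 1 run (50 nM enzyme, 5 uM Ac-WEHD-AFC, HEPES pH 7.5, 10 mM DTT). Titration up to 57 uM; baseline from regression intercept, normalized to AFC standard curve.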
A350 autofl – A350 region autofluorescence; Compound autofluorescence, 340/450 nm, Alexa 350 dye-equivalents; active compounds read high; max dye-equivalent concentration, M; hit rate 11% among 59,000; in the data active = max dye-equivalent concentration above about 10 nM; inconclusive = mostly about 1.1 nM to 9.6 nM
CRE-bla Fsk – alters forskolin-stimulated CRE reporter signaling in CHO cells | CHO CRE-bla reporter (cAMP response element driving beta-lactamase), forskolin EC10, beta-lactamase ratio | hit rate 2.5% among 71,000 | Potency, µM (series often up to 38.2 µM), actives largely listed as activators; active = well fitted activation curve with a large enough effect in the signal ratio, with a control signal flat, not every such curve was filed as active; inconclusive = small, poorly fitted or top-dose-only effect, or effect the other way, or a change in a side signal; the % refers to the signal ratio
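Reporter-gene assay: CHO cells with beta-lactamase behind cAMP responsive elements, co-treated with compound and EC10 NKH 477 for 3 hours at 37 degrees Celsius. Activity came from the 460/530 nm CCF4 emission ratio.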
HSD17B inhib – HSD17B dehydrogenase inhibition | Q99714 | hit rate 7.6% among 75,000 | recombinant HSD17B10, NADH fluorescence kinetic | AID 893 | Potency, µM (highest dose often 57.1 µM), usual class: inhibitors;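 also: the protocol describes HADH2 (HSD17B10) and not the HSD17B4 of the title; nearly all actives have a fitted effect of over 70% in size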
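His-tagged E. coli-expressed HADH2 at 20 nM in 100 mM Tris-HCl pH 9.0 with 0.01 % Tween-20, preincubated 15 min with compound at room temperature. Reaction with 1 mM NAD+ and 90 uM beta-hydroxybutyryl coenzyme A; NADH fluorescence (360/450 nm) read kinetically over 4 min, last minus first point.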
Numbers stand for hits; 0 = inactive; ? = inconclusive; - = no result given; [ ] = another dose, or the depositor's remark. Compounds with a hit are over-represented: about 14% of the library has one in this group of screens. Unless noted, calls follow the shape of the dose curve; as a rule, active = well fitted curve in the direction sought with a large enough effect; inconclusive = small, poorly fitted or top-dose-only effect, or another doubt; inactive = no such curve, though single readings can be large; an effect the other way counts as inactive or inconclusive.

SMILES	4-MU autofl	HADH2 inh	AID923	A350 autofl	CRE-bla Fsk	HSD17B inhib
CCN(CC)C(=O)c1c[nH]c2ccc(S(=O)(=O)Nc3cc(C)cc(C)c3)cc2c1=O	1.5e-08M	0	0	1.4e-08M	?	32µM
COc1ccc(C(=O)/C=C/Nc2cc(C)on2)c(OC)c1	4.5e-08M	0	0	5.3e-08M	?	?
Cc1cc(C)c2nc(-c3ccccn3)cc(C(=O)NCc3ccco3)c2c1	2.93e-08M	0	0	3.2e-08M	?	25.1µM
CCc1ccc(NS(=O)(=O)c2ccc3[nH]cc(C(=O)NCC4CCCO4)c(=O)c3c2)cc1 (stereo unspecified)	0	0	0	0	?	?
CC(C)c1ccc(Cn2ccc3c4c(N)nc(NC5CC5)nc4ccc32)cc1	-	0	0	-	13µM	?
CCCn1c(=O)c2ccccc2n2c(SCc3nc4ccccc4s3)nnc12	0	0	0	?	?	25.1µM
COCCN1C(=O)c2ccccc2C(C(=O)N2CCN(c3ccccn3)CC2)C1c1ccc(F)cc1 (stereo unspecified)	0	0	0	0	0	25µM
Nc1nc(SCCc2ccccc2)c2[nH]cnc2n1	0	0[11.4 µM]	0[11.5 µM]	0	0[7.6 µM]	?
Cc1nc2c3c(-c4ccccc4)c(-c4ccccc4)oc3ncn2n1	1.3e-08M	0	0	1.6e-08M	?	?
CC1=C(C(=O)NCc2ccccc2)C(c2ccccc2OCC(N)=O)NC(=O)N1 (stereo unspecified)	5.6e-08M	0	0	5.9e-08M	0	?
O=C(NCc1ccco1)c1cccc2ccccc12	0	0	0	0	0	0
COCCCn1c(SCC(=O)N(C)C)nnc1-c1ccccc1	0	0	0	0	0	0
CCCN(CCC)CCCNC(=O)CC1Nc2ccccc2NC1=O (stereo unspecified)	2.9e-08M	0	0	3.3e-08M	0	?
CCCCCCCCCCCCCCC/C=C\[C@H](O)[C@@H](NC(=O)CCCCCCCCCCCCC)OC (tested in a mixture with another compound)	0	0	0	0	0	0
CC(C)(C)c1nn(-c2ccccc2)c2[nH]c(=O)c(CNCc3ccco3)cc12	0	0	0	0	0	31.6µM
O=C1CCC=C1[C@@H](O)CCc1ccccc1	-	0[11.4 µM]	0[11.5 µM]	-	-	0[11.4 µM]
Cc1ccc(NC(=O)CCn2cccc2)cc1Cl	-	0	0	-	-	0
Cc1cc(N2CCOCC2)nc2ccc(NC(=O)CCC(=O)N3CCC(C)CC3)cc12	1.12e-06M	25.1µM	0	1.01e-06M	0	15.8µM
CCOC(=O)N1CCC(NC(=O)c2cc3cc4cc(OC)ccc4nc3o2)CC1	3.72e-07M	0	0	3.81e-07M	?	25.1µM
CC1(C)Cc2nc3sc4c(SCC(=O)NCc5ccco5)ncnc4c3cc2CO1	0	0	0	0	0	0
O=C(CN1CCCC1)Nc1ccc(Oc2ccc(NC(=O)CN3CCCC3)cc2)cc1	0	0	0	0	0	0
CCCCC(=O)NCCc1c(Cc2ccccc2)[nH]c2ccccc12	-	0	0	-	?	0
CCCn1c2c(c(O)c(C(=O)Nc3ccc(OCC)cc3)c1=O)CCCC2	7.93e-08M	0	0	6.79e-08M	0	0
O=C(O)CCOc1ccc2c(c1)OCCO2	0	0	0	0	0	0
O=S(=O)(c1ccc(Br)s1)N1CCN(c2ccccc2)CC1	2.6e-07M	0	0	3.4e-07M	0	25µM
O=c1c(-c2ccc(F)c(F)c2)nc2cncnc2n1C1CC1	0	0	0	0	?	0
Cc1ccc2cc(CN(CC(C)C)C(=O)C3CCCO3)c(=O)[nH]c2c1 (stereo unspecified)	0	?	0	0	0	?
O=C(Nc1ccc(C(=O)Oc2ccccc2)c(O)c1)c1ccco1	0	0	0	0	0	?
COc1ccccc1N1CCN(CCN(C(=O)c2ccc(I)cc2)c2ccccn2)CC1	0	0	-	0	0	-
O=C(CN1CCN(Cc2ccccc2)CC1)N1CCCc2c1c(=O)oc1ccc(O)cc21	0	0	0	0	0	0

Compound activity: PubChem BioAssay, National Center for Advancing Translational Sciences (NCATS)
